Source: PubChem BioAssay (several laboratories)
Sampled rows, rich in hits. Any-hit rate of the full collection: about 3.8%.
Beta cell apopt – inhibitors of cytokine-induced beta cell apoptosis, primary screen, luminescence | INS-1E cytokine-induced death, ATP luminescence, 48 h; percent of positive-control rescue, neutral wells zero | protection from apoptosis, % (no concentration beside the values) | 300,000 tested, 0.8% active;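 active = Every replicate reaches about 75%, or at least half do and their mean reaches it too, limit read from the data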;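 also: 0% = cytokine-treated negative control wells and 100% = positive control rescue; higher means more ATP so stronger rescue from cytokine killing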
Mdm2-MdmX inh – inhibitors of human Mdm2-MdmX association, primary screen, cell-based, luminescence, split luciferase, SaOS-2, uHTS. Protein Mdm4 (Homo sapiens) + E3 ubiquitin-protein ligase Mdm2 (Homo sapiens), …. SaOS-2 split-luciferase Mdm2/MdmX complementation. inhibition, % at 8 µM. 330,000 tested, 3% active. AID 485346, 2010;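 active = inhibition of at least 50% at 8 µM in the primary screen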
Target sequence (O15151 whole entry, looked up): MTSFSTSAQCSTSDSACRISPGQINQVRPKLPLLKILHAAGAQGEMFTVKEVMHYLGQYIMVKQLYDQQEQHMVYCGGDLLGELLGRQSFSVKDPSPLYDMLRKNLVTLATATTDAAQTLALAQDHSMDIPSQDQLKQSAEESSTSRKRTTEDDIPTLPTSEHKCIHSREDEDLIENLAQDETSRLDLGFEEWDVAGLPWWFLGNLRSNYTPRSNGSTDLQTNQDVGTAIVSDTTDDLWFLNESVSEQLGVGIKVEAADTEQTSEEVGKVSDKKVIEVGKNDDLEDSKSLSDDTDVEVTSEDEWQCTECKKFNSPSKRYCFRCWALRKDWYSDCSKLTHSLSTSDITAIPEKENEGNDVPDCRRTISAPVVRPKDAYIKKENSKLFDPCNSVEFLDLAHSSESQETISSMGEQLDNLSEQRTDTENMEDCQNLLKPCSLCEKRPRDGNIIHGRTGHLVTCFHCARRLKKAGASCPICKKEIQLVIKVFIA
Target sequence (Q00987 whole entry, looked up): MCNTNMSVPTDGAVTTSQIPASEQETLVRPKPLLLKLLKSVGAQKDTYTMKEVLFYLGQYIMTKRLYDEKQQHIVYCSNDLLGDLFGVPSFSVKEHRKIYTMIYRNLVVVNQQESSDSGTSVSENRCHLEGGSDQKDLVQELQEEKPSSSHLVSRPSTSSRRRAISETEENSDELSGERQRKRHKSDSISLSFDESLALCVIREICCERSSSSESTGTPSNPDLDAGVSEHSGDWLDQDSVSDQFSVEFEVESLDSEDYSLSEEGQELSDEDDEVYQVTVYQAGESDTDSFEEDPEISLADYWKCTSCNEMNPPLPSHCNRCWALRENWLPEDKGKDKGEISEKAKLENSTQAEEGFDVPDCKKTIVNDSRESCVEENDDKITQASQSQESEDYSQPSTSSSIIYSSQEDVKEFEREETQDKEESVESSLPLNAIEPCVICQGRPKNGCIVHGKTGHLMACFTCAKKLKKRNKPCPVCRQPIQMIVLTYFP
Jurkat NFkB inh – inhibitors of induced NF-kB luciferase reporter, primary screen, TCR NF-kB activation inhibitor project, cell-based, luminescence, uHTS | Jurkat, PMA/ionomycin-induced NF-kB luciferase reporter | inhibition, % at 4 µM | 330,000 tested, 0.53% active; in the data active = inhibition above about 50%
NTR1 agonist – agonists of human NTR1, primary screen, imaging, U2OS cells, beta-arrestin-GFP, high content; 330,000 tested, 0.17% active; NTR1-U2OS beta-arrestin-GFP spot imaging, agonist mode; activation, % at 20 µM;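 active = activation at or above 40% of the spot to cytoplasm intensity ratio, with at least 20 cells analyzed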;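 also: 0% = DMSO without peptide and 100% = 100 nM NTR1 peptide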
A1 inh – caspase 3/7 activation in MEF A1-2A-BIM cells, primary screen, A1 inhibitor project, cell-based, luminescence, HTS | Caspase-Glo 3/7 luminescence, 3 h; percent of clofoctol response, vehicle zero | caspase activation, % (concentration not given with the values) | 330,000 tested, 0.066% active | AID 2462, 2010;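 active = over half of replicate activation scores above 10%, or exactly half above 10 with the replicate mean above 10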
697 NFkB inh – inhibitors of PMA/ionomycin-induced NF-kB reporter, 697 cells, primary screen, B-cell NF-kB inhibitor project, cell-based, luminescence, uHTS. AID 435022, 2010. 697 B-cell NF-kB luciferase reporter, 16 h. inhibition, % at 4 µM. 330,000 tested, 0.33% active; in the data active = inhibition above about 35%
Mdm2 MdmX conf – Mdm2-MdmX complex disruptors, retested hits, confirmation, luminescence, single concentration. Mdm2-MdmX binding, luminescent assay. 10,000 tested, 55% active. inhibition, % at 8 µM. shares compounds with Mdm2-MdmX inh; in the data active = inhibition above about 40%
Full FLuc ctr – full-length luciferase signal inhibition, confirmation, counter-screen for Mdm2/MdmX interaction inhibitor project, cell-based, single concentration, SaOS-2; inhibition, % at 8 µM; AID 504607, 2011; shares compounds with Mdm2-MdmX inh; SaOS-2 full-length luciferase counterscreen, luminescence; 6,200 tested, 77% active;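 active = mean inhibition at 8 µM reaching about 37%, which flags the compound as non-specific, limit read from the data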;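 also: p53-null SaOS-2 cells with luciferase driven by a doxycycline-inducible promoter; compound on cells about two nights before reading with doxycycline added after day one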
Active calls of the source: *; . = no result shown; + = active, no number.

SMILES | Beta cell apopt | Mdm2-MdmX inh | Jurkat NFkB inh | NTR1 agonist | A1 inh | 697 NFkB inh | Mdm2 MdmX conf | others
COc1ccc(C=O)cc1OS(=O)(=O)c1ccc(NC(C)=O)cc1 | 4 | 4 | 7 | 1 | 0 | 4 | .
O=C(NCc1ccc(Cl)cc1)C1CCN(C(=O)Cc2ccccc2)CC1 | -2 | 8 | 2 | 0 | 1 | 16 | .
Cc1cc(-c2ccc(C)c(S(=O)(=O)NCc3ccc(Br)cc3)c2)on1 | -4 | 64* | 23 | 9 | 0 | -15 | 52* | Full FLuc ctr=42*
COc1ccc(-c2cc(C)no2)cc1S(=O)(=O)N1CCCCC1 | -3 | 7 | 18 | 0 | 0 | 8 | .
CC(C)(C)C(=O)N1CCN(c2ccc(NC(=O)c3ccc([N+](=O)[O-])o3)cc2)CC1 | -19 | 54* | 28 | 18 | 1 | -4 | 46* | Full FLuc ctr=31
CCCCCCOC(=O)C[N+](C)(C)CCOC1CC2CCC1(C)C2(C)C (centres undefined) | 123* | 67* | 14 | 40* | -1 | 14 | 74* | Full FLuc ctr=18
C=CCn1c(SCc2c(C)noc2C)nc2sc3c(c2c1=O)CCCC3 | 21 | 52* | 22 | 15 | 0 | -30 | 55* | Full FLuc ctr=41*
Cc1ccc(N2CC(C(=O)Nc3nccs3)CC2=O)cc1Cl (centres undefined) | 35 | 84* | 14 | -1 | -1 | 12 | 69* | Full FLuc ctr=+
Cc1ccc(C)c(-n2ccnc2SCC(=O)Nc2cccc(S(=O)(=O)NC3=NCCC3)c2)c1 | -1 | 3 | -6 | 1 | -1 | 14 | .
O=C1NC(=S)N/C1=C/c1ccc2c(c1)OCO2 | -7 | 80* | -1 | -2 | 0 | -12 | 50* | Full FLuc ctr=91*
COc1ccc(N(CC(=O)Nc2ccccc2OC)S(=O)(=O)c2ccc(NC(C)=O)cc2)cc1 | 16 | 53* | 43 | 2 | 0 | -50 | 63* | Full FLuc ctr=55*
COc1ccc(CCC(=O)OC(C)C(=O)c2ccc(C)cc2)cc1 (centres undefined) | -1 | 67* | -9 | 1 | 0 | -29 | -3
O=C(Cn1nnc(-c2ccccc2)n1)NCC(=O)Nc1ccc(F)c(F)c1F | -1 | 18 | 2 | -1 | 0 | 2 | .
CC(=O)Nc1ccc(S(=O)(=O)NCCC(=O)Nc2ncccc2C)cc1 | 1 | -42 | 1 | 1 | 1 | 13 | .
COc1ccc2ccc(OCC(=O)NCC3CCCO3)cc2c1 (centres undefined) | . | 17 | -7 | 0 | . | -16 | .
CC(=O)C(=Nc1cccc(Cl)c1)NNc1ccccc1C | . | 23 | 11 | 3 | 0 | 2 | .
COc1ccc(/C=C/c2nc3ccccc3c(=O)o2)cc1 | -6 | 88* | 31 | 1 | -8 | -37 | 84* | Full FLuc ctr=63*
Cc1cnc(CNC(=O)C2CCC(=O)N(CCc3ccc(Cl)cc3)C2)cn1 (centres undefined) | . | 19 | -11 | 0 | . | -10 | .
CC(=O)Nc1ccc(NC(=O)c2cc(=O)c3cc(C)cc(C)c3o2)cc1 | 1 | 67* | 14 | 1 | 0 | 13 | 54* | Full FLuc ctr=90*
O=C(Nc1ccccc1O)c1ccc(NS(=O)(=O)c2cccc3cccnc23)cc1 | -4 | 77* | 19 | -2 | 1 | -246 | 24
C#Cc1ccc([C@@H]2C=C(C(=O)O)O[C@H](OCC)[C@H]2CCCO)cc1 | -5 | 13 | 2 | 0 | 1 | 8 | .
Cn1nc(C(=O)NNC(=O)CCOc2ccc(C(C)(C)C)cc2)c2ccccc2c1=O | -11 | 30 | 1 | 3 | -1 | -23 | .
